CYP2C9 inhib = human CYP2C9 inhibition. inhibition, % at 5 µM. P11712. CYP2C9 Supersomes, luciferin-H conversion, luminescence. 96,000 tested, 20% active;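 active = blocking of liver enzyme CYP2C9 beyond about 50% at 5 µM, limit read from the data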
Target sequence (P11712 whole entry, looked up): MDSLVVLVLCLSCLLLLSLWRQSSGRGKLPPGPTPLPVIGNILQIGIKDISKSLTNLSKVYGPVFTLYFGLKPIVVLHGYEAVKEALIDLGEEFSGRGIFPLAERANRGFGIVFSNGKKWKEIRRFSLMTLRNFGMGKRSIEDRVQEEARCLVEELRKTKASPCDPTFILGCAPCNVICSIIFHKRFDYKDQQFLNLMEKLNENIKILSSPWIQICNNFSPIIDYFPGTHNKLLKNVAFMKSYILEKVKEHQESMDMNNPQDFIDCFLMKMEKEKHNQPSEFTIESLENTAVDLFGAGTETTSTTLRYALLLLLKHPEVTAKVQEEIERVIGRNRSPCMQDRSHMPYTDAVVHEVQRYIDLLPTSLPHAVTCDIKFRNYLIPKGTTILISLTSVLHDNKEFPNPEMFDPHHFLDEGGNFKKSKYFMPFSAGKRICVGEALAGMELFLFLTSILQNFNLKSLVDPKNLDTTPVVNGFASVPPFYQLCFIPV
CYP2C9 activ = increases human cytochrome P450 2C9 activity | activation factor at 5 µM | recombinant CYP2C9, luciferin-H conversion, luminescence; active compounds read high; factor 1 = untreated enzyme, 0 = blocked | P11712 | AID 1024 | 96,000 tested, 1.4% active;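 active = activation factor of 2 or more for CYP2C9 at a 5 µM dose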;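 also: 0 = sulfaphenazole-blocked wells and 1 = vehicle-only wells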
CYP2C19 act = increases human CYP2C19 enzyme activity. AID 1025. recombinant CYP2C19, luciferin-H EGE luminescence; active compounds read high; 0 = fully inhibited enzyme, 1 = untreated enzyme. 96,000 tested, under 10 active. activation factor at 5 µM;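 active = activation factor of at least 2 at 5 µM in the primary screen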;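 also: 0 = wells with 2.5 mM tranylcypromine and 1 = vehicle-only wells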
D1 mod = D1 dopamine receptor (human) allosteric modulation; 58,000 tested, 5.9% active; HEK293 D1, CRE-luciferase, dopamine EC30 potentiation; actives deviate in either direction; B-score at 10 µM; P21728;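 active = luminescence count or its row- and column-corrected plate score outside the 99.7% band of the plate's sample wells, on either side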
hDAT+cocaine = human DAT dopamine uptake with cocaine, either direction. B-score at 10 µM. 110,000 tested, 1.3% active. AID 449768. Q01959. LLC-PK1 hDAT cells, [14C]-dopamine uptake with cocaine IC80; actives deviate in either direction;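 active = Z score or B-score, a plate-position-corrected score, falls beyond the plate's 99.7% confidence bounds, in either direction; inactive = both scores lie inside the 99.7% bounds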;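 also: scored against the spread of the other compound wells on the same plate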
CYP2C19 inh = blocks human cytochrome P450 2C19; P33261; CYP2C19 Supersomes, luciferin-H EGE luminescence, 30 min; inhibition, % at 5 µM; 96,000 tested, 21% active;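 active = CYP2C19 inhibition above a set limit at 5 µM in the primary screen, cut at about 50% in these data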;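 also: plate controls were negative control wells for no effect and 2.5 mM tranylcypromine positive control for full effect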
Active calls of the source: *; · = no result given. Most compounds without a hit are left out; they make up all but 28% or so of the library.

SMILES	CYP2C9 inhib	CYP2C9 activ	CYP2C19 act	D1 mod	hDAT+cocaine	CYP2C19 inh
CCC(Sc1nc2n[nH]c(C)c2c(=N)n1-c1ccc(C)c(Cl)c1)C(=O)N1CCOCC1 (stereo not given)	46.3	0.5	1	0.732	0.741	-1.2
O=C(O)c1cc(NCc2ccccc2)ccc1N1CCOCC1	-41.3	1.4	0.8	·	0.0544	15.1
c1ccc(Cn2nnc3c(N4CCC5(CC4)OCCO5)ncnc32)cc1	·	·	·	1.78	0.215	·
COc1ccc(NC(=O)C2CCCN(C)C2)cc1OCC(C)C (stereo not given)	·	·	·	·	0.309	·
Cc1nc2ccccn2c1/C(O)=C1\C(=O)C(=O)N(CCCN(C)C)C1c1ccc(F)cc1 (stereo not given)	·	·	·	-0.0896	·	·
Cc1nn(Cc2ccccc2)c2c1C(c1ccncc1)C(C#N)=C(N)O2 (stereo not given)	99.5*	0	0.1	-0.252	-0.141	91.5*
Cc1ccc(C(=O)CSc2n[nH]c(C)n2)cc1	-15.0	1.1	0.5	-1.45	0.209	52.2*
CC1CCN(C(=O)Cn2cc(C(=O)C3CC3)c3ccccc32)CC1	·	·	·	·	-0.0427	·
CC(C)NC(=O)c1nc2ccccc2s1	9.2	0.9	0.7	1.65	-0.371	25.2
CCCCNC(=O)N(O)C1N(CCCC)C(=O)N(CC(=O)OC)C1(C)C (stereo not given)	·	·	·	·	-0.484	·
COC(=O)CN(c1ccccc1)S(=O)(=O)c1ccc(F)cc1	·	·	·	-0.275	-0.423	·
CCOc1ccc(N(CC(=O)NCc2ccccc2)S(=O)(=O)c2c(C)noc2C)cc1	46.2	0.5	0.1	-0.02	-0.158	91.2*
Cc1nonc1OCCNC(=O)C12CC3CC(CC(C3)C1)C2	-2.7	1	0.9	0.837	0.265	7.5
O=C(Nc1nncs1)C1COc2ccccc2O1 (stereo not given)	28.2	0.7	1	-0.399	-0.229	2.8
CCOCCn1c(CN2CCN(c3cccc(Cl)c3)CC2)nc2c1c(=O)n(C)c(=O)n2C	80.2*	0.2	0.5	0.264	1.07	49.9
COc1cc(C2c3c(oc4ccc(C)cc4c3=O)C(=O)N2c2cc(C)ccn2)cc(OC)c1OC (stereo not given)	59.2*	0.4	1	·	·	2.7
Cc1ccccc1C(=O)Nc1cccc(NC(=O)c2ccc(-c3ccc(Br)cc3)o2)c1	55.5*	0.4	0.8	·	·	17.5
Cc1sc2nc(CN(C(=O)NC3CCCCC3)C3CCCCC3)[nH]c(=O)c2c1C	·	·	·	·	-0.516	·
COc1ccc(C(=O)Nc2cc(OC)cc(OC)c2)cc1	-9.7	1.1	0.1	-1.67	1.72*	86.2*
CCOCCCn1c(=N)c(C(N)=S)cc2c(=O)n3cccc(C)c3nc21	6.3	0.9	0.9	-0.181	1.69	9.3
C#CCNC(=O)C1=C[C@H](c2ccc(C(F)(F)F)cc2)C[C@H](OCCCCO)O1	·	·	·	·	-0.519	·
O=C1CCN(C(=O)c2ccccc2)C2CCCCC12 (stereo not given)	-16.4	1.2	0.9	0.329	0.223	13.0
Cn1c(SCc2nnc3n2CCCCC3)nc2ccccc21	-26.5	1.3	1.1	0.0155	-0.608	-5.3
O=C(CN(C1CCCCC1)S(=O)(=O)c1ccccc1)N1CCCC1	51.2*	0.5	0.8	-0.0681	-0.266	16.5
CCCCCC(=O)N1CC2(CC(c3cccc(NC(=O)CC(c4ccccc4)c4ccccc4)c3)=NO2)C[C@@H]1C(N)=O (stereo not given in full)	·	·	·	·	-0.12	·
SMILES	CYP2C9 inhib	CYP2C9 activ	CYP2C19 act	D1 mod	hDAT+cocaine	CYP2C19 inh
N#CCCn1c(Cl)nc2ccccc21	-2.6	1	1	-0.403	-1.06	4.2
CC(C)(C)c1cc(CN2CCCC(O)C2)c(O)c(C(C)(C)C)c1 (stereo not given)	37.4	0.6	0.8	-0.249	-0.105	21.3
Cc1[nH]c(=O)[nH]c(=O)c1S(=O)(=O)Nc1ccc(Oc2ccccc2)cc1	96.2*	0	0.1	-0.304	-0.247	92.2*
CCOC(=O)N1CCN(C(=O)c2oc(=O)c3ccccc3c2-c2ccc(C)cc2)CC1	59.3*	0.4	0.4	0.673	-1.23	60.3*
CCCCN(CCCC)S(=O)(=O)c1ccc(OC)c2ncccc12	66.4*	0.3	0.9	-0.0726	0.902	14.2
Cc1cc(NC(=O)CSc2nc3c(sc4ccccc43)c(=O)n2CCc2ccccc2)n[nH]1	36.1	0.6	0.1	·	-0.024	94.2*
COc1cc2nc(CN(CCC(C)C)Cc3nc4cc(OC)c(OC)cc4c(=O)[nH]3)[nH]c(=O)c2cc1OC	55.9*	0.4	0.7	·	0.367	34.0
O=C(C1CCN(S(=O)(=O)c2cccnc2)CC1)N1CCN(c2ccc(Cl)cc2)CC1	·	·	·	0.625	·	·

Assay outcomes deposited in PubChem BioAssay by several laboratories.
